Hits are enriched below; roughly 1.2% of the tested compounds scored in any of these assays.
RGS8-Gao – modulates binding of RGS8 to human Galphao; P09471; multiplexed bead flow cytometry; actives lie on both sides; response (percent of control binding), % at 10 µM; 220,000 tested, 0.34% active; AID 1423; in the data active = response below about 60% or above about 140%; inactive = in between;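 also: Galphao activated as the GDP aluminium fluoride complex binding bead-coupled RGS8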
Avidin bead fluor – compound fluoresces at 488/530 nm on avidin beads. 220,000 tested, 0.38% active. compound fluorescence 488/530 nm, flow cytometry; hits give high values. fluorescence (KMESF) at 10 µM. AID 1775; in the data active = fluorescence above about 47
RGS7-Gao – regulators of human RGS7-Galphao interaction | P09471 | Multiplexed bead flow cytometry, RGS7-Galphao binding; actives lie on both sides | binding response (% of control), % at 10 µM | 220,000 tested, 0.35% active; in the data active = binding response below about 49% or above about 150%; inconclusive = no clear call, values can overlap the other calls; inactive = in between;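 also: fluorescent Galphao held in activated GDP-AlF4 state binding bead-coupled RGS7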
GSH bead fluor – compound fluoresces at 488/530 nm on GSH beads; GSH beads flow cytometry, compound fluorescence 488/530 nm; hits give high values; fluorescence (KMESF) at 10 µM; 190,000 tested, 0.25% active; AID 1776; in the data active = fluorescence above about 89;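 also: glutathione beads carrying GST-tagged Bcl family fusion proteins plus one bare bead set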
RGS4-Gao reg – modulates binding of RGS4 to human Galphao; Multiplexed bead flow cytometry; actives lie on both sides; binding response (% of control), % at 10 µM; 220,000 tested, 0.33% active; in the data active = binding response below about 49% or above about 150%; inactive = in between;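 also: fluorescent Galphao activated with aluminum fluoride binding bead-coupled RGS4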
RGS16-Gao – regulators of human RGS16-Galphao interaction | 220,000 tested, 0.38% active | bead-based flow cytometry RGS16-Galphao binding, fluorescence; actives lie on both sides | O15492+P09471 | binding response (% of control), % at 10 µM;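 also: Galphao activated by GDP with aluminum fluoride before binding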
Target sequence (O15492 whole entry, looked up): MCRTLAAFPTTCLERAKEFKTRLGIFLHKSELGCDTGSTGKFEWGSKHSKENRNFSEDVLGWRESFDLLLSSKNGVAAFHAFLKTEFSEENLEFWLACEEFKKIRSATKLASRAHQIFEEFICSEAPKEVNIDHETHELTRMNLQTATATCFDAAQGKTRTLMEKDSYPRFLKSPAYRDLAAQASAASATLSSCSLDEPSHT
Target sequence (P09471 whole entry, looked up): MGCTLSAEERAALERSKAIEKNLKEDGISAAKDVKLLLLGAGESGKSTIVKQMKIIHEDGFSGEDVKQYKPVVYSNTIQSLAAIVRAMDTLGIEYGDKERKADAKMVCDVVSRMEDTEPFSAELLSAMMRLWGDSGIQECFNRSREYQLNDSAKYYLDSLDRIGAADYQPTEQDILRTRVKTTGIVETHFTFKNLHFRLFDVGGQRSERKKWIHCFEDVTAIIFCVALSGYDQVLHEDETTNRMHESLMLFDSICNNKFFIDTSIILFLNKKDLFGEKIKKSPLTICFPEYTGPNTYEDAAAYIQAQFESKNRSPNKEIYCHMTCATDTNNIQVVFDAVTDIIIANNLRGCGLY
RGS4-Gao HTS – modulates binding between human RGS4 and Galphao | shares compounds with RGS16-Gao | multiplexed bead flow cytometry, RGS–Galpha-o binding | RGS4–Galpha-o binding response, % at 10 µM | 1,600 tested, 99% active | AID 1504;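 also: fluorescently labeled Galpha-o bound to GDP with aluminium fluoride binding biotinylated RGS beads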
Avidin counter – interferes with biotinylated probe binding to avidin beads; shares compounds with RGS16-Gao; streptavidin beads, fluorescein-biotin binding, flow cytometry; inhibition, % at 10 µM; 1,700 tested, under 10 active; AID 1783;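 active = inhibition above 50%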;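 also: median green fluorescence of gated singlet beads compared with DMSO control wells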
RGS8-Gao single – confirmation of regulators of human RGS8-Galphao interaction; shares compounds with RGS16-Gao; bead-based flow cytometry RGS8-Galphao binding, fluorescence; actives lie on both sides; binding response (% of control), % at 10 µM; 1,700 tested, 3% active; in the data active = binding response below about 72% or above about 130%; inactive = in between;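 also: Galphao activated as GDP AlF4 complex before binding bead RGS8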
RGS7-Gao confirm – RGS7-Galphao interaction regulation, single point confirmation. shares compounds with RGS16-Gao. bead-based flow cytometry RGS7-Galphao binding; actives lie on both sides. response (percent of control binding), % at 10 µM. 1,700 tested, 7.8% active. AID 1837; in the data active = response below about 75% or above about 130%; inactive = in between;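 also: fluorescent Galphao activated with GDP and aluminum fluoride binding bead-coupled RGS7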
RGS16-Gao single – confirmation of regulators of human RGS16-Galphao interaction; shares compounds with RGS16-Gao; bead-based flow cytometry, RGS16-Galphao binding; actives lie on both sides; response (% of control binding), % at 10 µM; 1,700 tested, 4% active; in the data active = response below about 74% or above about 130%; inactive = in between;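 also: Galphao activated as the GDP aluminium fluoride complex binding bead-coupled RGS16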
RGS4-Gao confirm – RGS4-Galphao interaction regulation, single point confirmation | binding response (% of control), % at 10 µM | 1,700 tested, 4% active | AID 1840 | RGS4-Galphao binding, multiplexed bead flow cytometry; actives lie on both sides | shares compounds with RGS16-Gao; in the data active = binding response below about 74% or above about 130%; inactive = in between
RGS19-Gao conf – RGS19-Galphao interaction regulation, single point confirmation; AID 1841; 1,700 tested, 5% active; response (percent of control binding), % at 10 µM; shares compounds with RGS16-Gao; bead-based flow cytometry RGS19-Galphao binding; actives lie on both sides; in the data active = response below about 50% or above about 160%; inactive = in between
Hits are given with their value; 0 = inactive; ? = inconclusive; - = no result shown; [ ] = another dose, or the depositor's remark. Unless noted, no rule for the calls is given here.

SMILES | RGS8-Gao | Avidin bead fluor | RGS7-Gao | GSH bead fluor | RGS4-Gao reg | RGS16-Gao | Avidin counter | RGS8-Gao single | RGS7-Gao confirm | RGS16-Gao single | RGS4-Gao confirm | RGS19-Gao conf | others
Nc1nnc(CCN2CCCCC2)s1 | 0 | 0 | 0 | 0 | 0 | 0 | - | - | - | - | - | -
CC1C(c2cccs2)=[N+]([O-])C(C)(C(=O)c2cccs2)N1O (centres undefined) | 147[activator] | 0 | 159[activator] | 0 | 157[activator] | 0 | 0 | 0 | 0 | 0 | 0 | 0
CCN1CCN(c2ccc([N+](=O)[O-])cc2C(=O)OC)CC1 | 0 | 0 | 0 | 0 | 0 | 0 | - | - | - | - | - | -
Cc1ccccc1NC(=O)NCCN1CC1 | 0 | 0 | ? | - | 0 | 0 | - | - | - | - | - | -
CCC1(CC)C(=O)N(C)C(=O)NC1=NC | 0 | 95 | ? | - | 196[activator] | 204[activator] | 0 | 0 | 0 | 0 | 0 | 0
Cc1cc(OC(=O)N(C)C)n(-c2ccccc2)n1 | 9.2 | 0 | ? | - | -23 | -15 | 0 | 0 | 0 | 0 | 0 | 0
O=C(CN1CC=C(c2ccccc2)CC1)Nc1cc(Cl)ccc1Cl | 0 | 0 | 0 | 0 | 0 | 0 | - | - | - | - | - | -
Cc1ccc(C(=O)N[C@@H](C)CN2C3=NC[C@@H](Cc4ccccc4)N3C[C@H]2Cc2ccc(O)cc2)cc1Br | 18 | 0 | 5.7 | 0 | 17 | 9.1 | 0 | 0 | 0 | 0 | 0 | 0
COc1cccc(C(=O)C2CCCN(Cc3ccc4nsnc4c3)C2)c1 (centres undefined) | 48 | 0 | 26 | 0 | 0 | 0 | 0 | 0 | 0 | 0 | 0 | 0 | RGS4-Gao HTS=72
CCn1c(O)c(/C=N/N2CCOCC2)c(=O)n(CC)c1=S | 0 | 0 | 0 | 0 | 0 | 14 | - | - | - | - | - | - | RGS4-Gao HTS=93
CCOC(=O)c1[nH]ncc1CN1CCCC(C(=O)c2cccc(Cl)c2)C1 (centres undefined) | 0 | 0 | ? | - | 0 | 0 | - | - | - | - | - | -
CCOC(=O)c1c(-n2c(C)cc(C=C3C(=O)NC(=S)NC3=O)c2C)sc2c1CCCC2 | 0 | 0 | 0 | 0 | 0 | 0 | - | - | - | - | - | -
COc1ccccc1/C=N/N=C(/N)N[N+](=O)[O-] | 0 | 0 | 0 | 0 | 0 | 0 | - | - | - | - | - | -
C[N+](C)(C)c1ccccc1 | 0 | 0 | 0 | 0 | 0 | 0 | - | - | - | - | - | -
COc1cc(CC2(CCc3ccncc3)C(=O)N(C)C(=O)N(C)C2=O)cc(OC)c1OC | 58 | 0 | 0 | 0 | 0 | 0 | 0 | 0 | 0 | 0 | 0 | 0 | RGS4-Gao HTS=101
Cc1ncc(CN2CCCC(C(=O)c3cccc(Cl)c3)C2)s1 (centres undefined) | 0 | 0 | 0 | 0 | 0 | 0 | - | - | - | - | - | -
COc1ccc(C(c2c(O)c3ccccc3oc2=O)c2c(C)n(C)n(-c3ccccc3)c2=O)cc1 (centres undefined) | 0 | 0 | 0 | 0 | 0 | 0 | - | - | - | - | - | -
c1ccc(CCn2nnnc2CN2CCC(n3nnc4ccccc43)CC2)cc1 | 161[activator] | 0 | 0 | 0 | 0 | 0 | 0 | 0 | 0 | 0 | 0 | 0 | RGS4-Gao HTS=131

Screening results as filed in PubChem.
